Hit rate of the full screen: of about 2,100 compounds, about 760 (36%) were called active. A selection follows. Values without a mark were called inactive.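 How the source made its calls: active means thallium-flux fluorescence traces judged by eye to show enhanced or reduced glutamate response, manual score 1 or -1, so both directions (some results past the limit were not filed as active); inactive means the rest, including fluorescent or raised-baseline compounds.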
experiment: non-GIRK thallium flux modulation in mGlu8 cells, confirmation, counter-screen for GIRK activator project, cell-based, HEK-293 rmGlu8, no GIRK (AID 623868); details: thallium flux fluorescence, at 10 µM, actives lie on both sides;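 further: extra codes mark interference with 3 for fluorescent and 4 for baseline rise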

| Compound | manual score |
| --- | --- |
| S=C1CN=C(c2ccccc2Cl)c2cc(Cl)ccc2N1 | 1 (active) |
| Nc1c(C(=O)OC2CCCCC2)c2nc3ccccc3nc2n1CC1CCCO1 (stereo not given) | -0.5 |
| O=c1cc(C(F)(F)F)c2cc3c4c(c2o1)CCCN4CCC3 | 3 |
| COc1cc(-n2c(=S)[nH]c3ccccc3c2=O)c(Cl)cc1Cl | 1 (active) |
| CNC(=O)OCCc1nccn1C | 0.5 |
| CCN(c1ccc(C(O)(C(=O)OC)C(F)(F)F)cc1)S(=O)(=O)c1ccc(C)cc1 (stereo not given) | 0 |
| N=c1sc2c(n1Cc1ccccc1)CCCC2 | 0 |
| CCN(CC)CCNCC(=O)Nc1ccc(Cl)cc1C(=O)c1ccccc1 | 0 |
| O=C(Nc1ccc(Cl)cc1)Nc1nccs1 | 0 |
| CCCCn1c(C)c(C(=O)OCC)c2c(CN3CCOCC3)c(O)ccc21 | 0 |
| O=C(c1ccccc1)c1cn(CC(=O)N2CCOCC2)c2ccccc12 | -0.5 |
| Cc1ccccc1C1=NCC(=S)Nc2ccc(Cl)cc21 | 1 (active) |
| O=C(Cc1ccccc1)N1CCN(C/C=C/c2ccccc2)CC1 | 0 |
| Cc1ccc(OCC(=O)NCCN2CCN(C(=O)COc3ccc(C)cc3)CC2)cc1 | 0 |
| CC(C)Oc1cc(-n2c(=S)[nH]c3ccccc3c2=O)c(Cl)cc1Cl | 1 (active) |
| CCOC(=O)C(O)(c1ccc(N(CC)S(=O)(=O)c2ccc(C)cc2)cc1)C(F)(F)F (stereo not given) | 0 |
| CC(C)CCn1c(=O)c(C(=O)Nc2ccccc2S(N)(=O)=O)c(O)c2ccccc21 | 0 |
| C/C(=N\Nc1ccccc1)c1c(O)n(C)c(=O)n(C)c1=O | 0 |
| Cc1nn(C)cc1/C=C1/CC2C3CC=C4CC(O)CCC4(C)C3CCC2(C)C1=O (stereo not given) | 0 |
| Fc1ccc(NC2=NCCS2)cc1Cl | 0 |
| S=C1CN=C(c2ccccc2)c2cc(Cl)ccc2N1 | 1 (active) |
| Cn1cccc1CNCCc1ccccc1 | 0 |
| C=CCOC(=O)COc1cc(C)cc2oc(=O)c3c(c12)CCC3 | -0.5 |
| c1ccc2c(CNC3CCCCC3)c[nH]c2c1 | 0 |
| Cc1ccc2nc(N3CCC(C(=O)N4CCC5(CC4)OCCO5)CC3)sc2c1 | 0 |

From PubChem BioAssay AID623868 (Vanderbilt High Throughput Screening Facility, 2012)
